According to PubChem BioAssay (NCATS):
“And” between values parts separate entries of the source, which are not always exact repeats. Equal entries are not always repeated. Results filed as inconclusive are left out. A number with no mark means an inactive call. Calls follow the shape of the dose curve; as a rule, active = well fitted activation curve with a large enough effect in the signal ratio; inconclusive = small, poorly fitted or top-dose-only effect, or a change in a side signal; inactive = flat fitted curve, though single readings scatter; the % refers to the signal ratio.

test: qHTS assay for small molecule activators of the nuclear factor-kappa B (NF-kB) signaling pathway (AID 651749); details: NF-kB-bla ME-180 cells, beta-lactamase FRET ratio, 16 h; activation: active compounds read high; also: series mostly up to about 77 µM; % of control where 0% means no effect
Excerpt: National Center for Advancing Translational Sciences [NCATS] NIH Chemical Genomics Center [NCGC] U.S. Environmental Protection Agency [EPA] National Institutes of Environmental Health Sciences [NIEHS] National Toxicology Program [NTP] Assay Overview: Transcription factors and their stimulated target gene expression play pivotal roles across many cellular processes including responses to environmental stimuli. Proper regulation of associated pathways is critical to maintain cell health and function. Constitutive activation of transcription factor pathways has been implicated in tumors as it may block cellular functions such as apoptosis and lead to invasion and metastasis. One important transcription factor that stimulates gene expression in response to cytokines, UV radiation, and other stimuli is nuclear factor-kappa B (NF-kB). To measure activation of the NF-kB pathway, the NF-kB-bla ME-180 cell line stably expressed beta-lactamase reporter gene under the regulation of a NF-kB response element was obtained from Invitrogen. This assay allows measurement of the NF-kB pathway activity induced by compounds in a ME-180 cell line. This system quantitates NF-kB activity using a FRET-based assay system where beta-lactamase expression disrupts FRET, allowing for fluorescent measurement of activity.
Assay Protocol Summary: For toxicology screening, 2,000 cells in 5 uL/well were dispensed into black, clear-bottom 1536-well plates using a Multidrop Combi (Thermo Scientific) dispenser. Following transfer of 23 nL compound or DMSO vehicle by a pin tool, the plates were incubated 16 hr at 37C and 5% CO2.

Going from `CCOc1nc(F)cc2nc(S(=O)(=O)Nc3c(Cl)cccc3Cl)nn12` to `O=S(=O)(c1ccc(Cl)cc1)c1cc(Cl)c(Cl)cc1Cl`, the activation rises from 0.211% to 1.59%.

First: CC1(C)[C@H](C=C(Cl)Cl)[C@H]1C(=O)O[C@H](C#N)c1ccc(F)c(Oc2ccccc2)c1
Second: CC(C)=CC1C(C(=O)OCc2coc(Cc3ccccc3)c2)C1(C)C (stereo not given)
The activation of the first is higher: 4.2% for the first, 0.13% for the second.

First: CCOP(=S)(OCC)SCSP(=S)(OCC)OCC
Second: CCOP(=O)(OCC)SCCSCC
The activation of the first is lower: -2.5% for the first, 0.345% for the second.

Going from `O=C1c2ccccc2C(=O)N1SC(Cl)(Cl)Cl` to `O=C(O)C1(O)c2ccccc2-c2ccc(Cl)cc21` (stereo not given), the activation falls from 3.09% to 3.02%.

First: CCCOCC(=Nc1ccc(Cl)cc1C(F)(F)F)n1ccnc1
Second: FC(F)C(F)(F)OCC(Cn1cncn1)c1ccc(Cl)cc1Cl (stereo not given)
The activation of the first is lower: -1.47% for the first, 0.464% for the second.

Compared with `N#Cc1cc(I)c(O)c(I)c1`, `N#Cc1cc(Br)c(O)c(Br)c1` is lower in activation: 1.07% for the first, -2.3% for the second.

First: COc1cc(OC)nc(NC(=O)NS(=O)(=O)c2ncccc2OCC(F)(F)F)n1
Second: CCS(=O)(=O)c1cccnc1S(=O)(=O)NC(=O)Nc1nc(OC)cc(OC)n1
The activation of the first is higher: -0.186% for the first, -1.37% for the second.

First: CCC(C)(NC(=O)c1cc(Cl)c(C)c(Cl)c1)C(=O)CCl (stereo not given)
Second: COC[C@H](C)N(C(=O)CCl)c1c(C)csc1C
The activation of the first is higher: -0.168% for the first, -0.69% for the second.

First: O=[N+]([O-])Nc1nccn1Cc1ccc(Cl)nc1
Second: C/C(=N\C(N)=O)N(C)Cc1ccc(Cl)nc1
The activation of the first is lower: -1.97% for the first, -1.01% for the second.

Going from `COc1cc(OC)nc(NC(=O)NS(=O)(=O)c2cc(NC=O)ccc2C(=O)N(C)C)n1` to `COC(=O)c1ccccc1S(=O)(=O)NC(=O)N(C)c1nc(C)nc(OC)n1`, the activation falls from 1.99% to -0.341%.

Going from `C=CC(=O)OCC(CC)(COC(=O)C=C)COC(=O)C=C` to `CCCCOC(=O)c1ccccc1C(=O)O`, the activation rises from 0.162% to 1.8%.

First: CCSC(=O)N(CC)C1CCCCC1
Second: CCOC1Oc2ccc(OS(C)(=O)=O)cc2C1(C)C (stereo not given)
The activation of the first is higher: 1.91% for the first, 0.657% for the second.

Compared with `CNC(=O)Oc1cccc2c1OC(C)(C)C2O` (stereo not given), `Cc1cc(C)nc(NC(=O)NS(=O)(=O)c2ccccc2C(=O)OC2COC2)n1` is higher in activation: 0.725% for the first, 1.32% for the second.

Going from `C1=Cc2cccc3cccc1c23` to `CCOc1ccc(C(C)(C)COCc2cccc(Oc3ccccc3)c2)cc1`, the activation rises from 0.838% to 2.46%.

Going from `O=C(O)c1c(Cl)ccc2cc(Cl)cnc12` to `Clc1ccc([C@@]2(Cn3cncn3)C[C@H](Br)CO2)c(Cl)c1`, the activation falls from -0.182% to -1.71%.

First: Brc1c(Br)c(Br)c(Br)c(Br)c1Br
Second: CCNc1nc(NC(C)(C)C)nc(SC)n1
The activation of the first is higher: -0.808% for the first, -1.56% for the second.

First: CCOP(=S)(OCC)Oc1ncn(-c2ccccc2)n1
Second: CCOP(=S)(OCC)Oc1nc(Cl)n(C(C)C)n1
The activation of the first is higher: 2.03% for the first, 1.85% for the second.

First: CCC[CH2][Sn]([CH2]CCC)([CH2]CCC)[CH2]CCC
Second: CNC(=O)O/N=C/C(C)(C)S(C)(=O)=O
The activation of the first is higher: 1.03% for the first, -1.23% for the second.

Going from `CN1COCN(Cc2cnc(Cl)s2)/C1=N\[N+](=O)[O-]` to `CC(C)(C)C(=O)[C@H](Oc1ccc(Cl)cc1)n1cncn1`, the activation falls from 0.219% to -5.68%.

In the case of `CC(C)N1C(=O)N(c2ccccc2)CSC1=NC(C)(C)C`, the activation was 0.243% and -2.38%.
With `O=S(=O)(O)C(F)(F)C(F)(F)C(F)(F)C(F)(F)C(F)(F)C(F)(F)F` the activation was 0.018% and -0.659%.
